Screening results from PubChem BioAssay.
TDP1 inh: TDP1 (human) enzyme inhibition; Q9NUW8; recombinant TDP1, AlphaScreen DNA substrate cleavage; Potency, µM (titrated, usually from 130 µM), most hits filed as inhibitors; 0.28% of 350,000 active; AID 485290; also: nearly all actives have a fitted effect of over 40% in size
Target sequence (Q9NUW8 whole entry, looked up): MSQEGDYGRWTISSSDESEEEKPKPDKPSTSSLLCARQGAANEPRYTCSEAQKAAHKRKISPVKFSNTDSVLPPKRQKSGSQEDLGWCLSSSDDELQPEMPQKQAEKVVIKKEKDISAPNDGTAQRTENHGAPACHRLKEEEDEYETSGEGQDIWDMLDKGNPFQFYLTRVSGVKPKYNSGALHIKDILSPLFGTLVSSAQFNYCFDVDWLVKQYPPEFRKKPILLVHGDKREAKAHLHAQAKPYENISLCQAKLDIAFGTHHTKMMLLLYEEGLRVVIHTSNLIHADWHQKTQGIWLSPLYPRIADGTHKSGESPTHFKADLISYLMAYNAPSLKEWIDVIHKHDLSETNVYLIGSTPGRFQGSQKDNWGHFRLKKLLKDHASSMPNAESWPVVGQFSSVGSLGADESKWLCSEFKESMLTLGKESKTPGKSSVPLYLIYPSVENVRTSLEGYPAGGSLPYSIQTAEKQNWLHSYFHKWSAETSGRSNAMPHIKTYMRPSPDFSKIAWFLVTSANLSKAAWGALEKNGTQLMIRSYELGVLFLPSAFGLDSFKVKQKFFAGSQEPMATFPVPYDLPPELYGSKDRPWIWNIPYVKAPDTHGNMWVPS
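Tdp1 1 nM final; 15 min RT w/ cpd; substrate 15 nM, 5 min; beads 10 ug/ml, 10 min; AlphaScreen read. Neg ctrl: no enzyme.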
DT40 TDP1 CPT: DT40-hTDP1 cell growth loss with CPT; chicken DT40 Tdp1-/-;hTDP1 cells + 20 nM CPT, ATP luminescence, 48 h; Potency, µM (titrated, usually from 46.2 µM), most hits filed as inhibitors; 12% of 420,000 active; AID 686979; also: nearly all actives have a fitted effect of over 55% in size
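Chicken DT40 Tdp1-/- cells stably complemented with human TDP1 were seeded at 400 cells/well in medium containing 20 nM camptothecin, exposed to pin-transferred compounds, and grown at 37 °C for at least 48 hr. Viability was read as ATP luminescence.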
DT40 TDP1 no CPT: qHTS for Inhibitors of human tyrosyl-DNA phosphodiesterase 1 (TDP1): qHTS in cells in absence of CPT. 15% of 420,000 active. DT40 Tdp1-/- hTDP1 cells, no CPT, ATP luminescence, 48 h. AID 686978, 2013. Potency, µM (titrated, usually from 46.2 µM), actives largely listed as inhibitors; also: nearly all actives have a fitted effect of over 55% in size
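Seeded 400 DT40-hTDP1 cells/well (vehicle DMSO, no 20 nM CPT); pinned compounds; ≥48 hr at 37 °C; CellTiter-Glo luminescence as viability measure.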
IL1B secr inh: inhibitors of inflammasome signaling (IL-1 beta secretion); THP-1 LPS/ATP IL-1B secretion, AlphaLISA, 16 h; hits give low values; activity change, % at 57.5 µM; 4.7% of 360,000 active; in the data active = activity change below about -50%; inconclusive = mostly about -30% to -49%
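Secreted IL-1B measured by AlphaLISA bead assay after 16 h compound exposure of THP-1 cells; compounds (final up to 57.5 uM) added 1 h before LPS (250 ng/mL) and ATP (1.25 mM) stimulation; lower signal means less secretion.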
HepG2 viability: HepG2 cytotoxicity, counter-screen for TGF-b inhibitors; HepG2 CAGA-GFP viability, ATP luminescence, 18 h; Potency, µM (series often up to 46.1 µM), usual class: cytotoxic; 0.76% of 410,000 active; AID 588856
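CellTiter-Glo luminescence gave cytotoxicity after 18 hours at 37 degrees C. The cells were HepG2 CAGA-GFP in 1% FBS DMEM, stimulated with 500 pg/mL TGF-beta after compound addition. %Activity was normalised to no-cell wells (complete cell-killing) and DMSO (no toxicity), and curves were fitted and classified.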
TGFb SMAD3 inh: inhibitors of TGF-b signaling. 1.2% of 410,000 active. HepG2 CAGA-GFP TGF-b/SMAD3 reporter, GFP fluorescence, 18 h; TGF-beta stimulated, 500 pg/mL final. Potency, µM (doses to about 46.1 µM), most hits filed as inhibitors; also: nearly all actives have a fitted effect of over 65% in size
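HEPG2 CAGA-GFP, 1000 cells/well; 2 h settle, 37 C; cpd via pin tool; TGF-b 500 pg/mL final; 18 h, 37 C; GFP imaging ex488/em500-530; %Activity normalised to -TGF-b and +DMSO controls; CRC fit, curve class.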
Hits are given with their value; – = inactive; ? = inconclusive; · = not tested or not shown; [ ] = another dose, or the depositor's remark. Only some compounds are listed: those with a hit (about 18% of all), similar ones and a draw of the others. Unless noted, calls follow the shape of the dose curve; as a rule, active = well fitted curve in the direction sought with a large enough effect; inconclusive = small, poorly fitted or top-dose-only effect, or another doubt; inactive = no such curve, though single readings can be large; an effect the other way counts as inactive or inconclusive.

SMILES	TDP1 inh	DT40 TDP1 CPT	DT40 TDP1 no CPT	IL1B secr inh	HepG2 viability	TGFb SMAD3 inh
Cc1nc2c(C(=O)NC(C)c3ccccc3)cnn2c(C)c1Cc1ccccc1 (stereo unspecified)	–	13µM	?	·	13µM	–
C=C(c1nc2ccccc2s1)C1Cc2cccc3c2N(CCC3)C1 (stereo unspecified)	·	0.089µM	0.089µM	·	7.1µM	4µM
COc1ccc(-c2cc3ccccc3oc2=O)cc1NC(=O)c1ccc(Br)o1	–	–	?	–	–	–
Cc1n[nH]c(C)c1S(=O)(=O)N(CC(=O)NC(C)c1ccccc1)c1ccc(C(C)C)cc1 (stereo unspecified)	–	?	?	·	–	?
CCCNC(=O)C1(C)CCN(CCC(=O)c2ccc(Br)cc2)C1 (stereo unspecified)	·	2.6µM	3.3µM	–	–	?
CC1CN(C(=O)c2cc(Br)c(Br)s2)CC(C)O1 (stereo unspecified)	–	–	–	–	–	–
O=C(/C=C/c1c(Cl)cccc1Cl)NCCCn1ccnc1	·	–	–	–	–	–
FC(F)(Cl)c1nnc2ccc(Sc3ccccn3)nn12	–	?	–	–	–	–
CCc1cc2c(=O)c(-c3nc4ccccc4n3C)c(C)oc2c(CN2CCN(CCO)CC2)c1O	–	16µM	?	–	–	–
Cc1ccc(C(=O)Nc2cccc(-c3ccc(N4CCOCC4)nn3)c2)cc1C	·	?	?	–	–	–
CCCOc1ccc(C(=O)Nc2ccc(S(=O)(=O)N3CCN(C)CC3)cc2)cc1	·	?	?	–	–	–
O=C(c1ccccc1)N1CCc2ccccc21	–	–	–	–	–	–
CCn1cc(C(=O)NC2CCCCC2C)c(=O)c2ccc(C)nc21 (stereo unspecified)	–	?	11.2µM	–	–	–
CCNc1nn2ccccc2c1/C=C(\C#N)C(=O)OCC	–	?	16.4µM	–	–	–
COc1ccc(/C=C2\C(=O)NC(=S)N2C(=O)c2ccc(C)cc2)cc1	?	?	15µM	–	–	–
CCC1CN(C(=O)N2CCC(C(=O)NCCCc3ccccc3)CC2)c2ccccc2O1 (stereo unspecified)	–	16µM	?	·	–	–
CCOc1ccc(-c2cn3ccccc3n2)cc1[N+](=O)[O-]	–	?	?	–	–	?
N/C(CCS(=O)(=O)c1ccc(Cl)cc1)=N\OC(=O)c1ccc(Cl)cc1	·	?	20.6µM	?	–	–
Cc1cn([C@H]2C[C@H](O)[C@@H](CNCc3ccc(Oc4cc(-n5cccn5)ncn4)cc3)O2)c(=O)[nH]c1=O	·	–	–	–	–	–
COc1ccc(CC(=O)Nc2cccc(-c3nnc(-c4cccc(C)c4)o3)c2)cc1OC	–	?	23.1µM	–	–	–
COc1ccccc1CNC(=O)Cc1csc2nc(-c3ccc(F)cc3)cn12	–	?	?	·	–	–
COc1ccc(C)cc1NC(=O)CCNC(=O)Cn1ccc2ccccc2c1=O	–	–	–	–	–	–
COc1ccc2c(c1)Cc1c-2cc(Br)c(N)c1Br	·	–	?	–	–	–
CCc1ccc2oc(-c3cc(NC(=O)c4cc(OC)c(OC)c(OC)c4)ccc3O)nc2c1	–[2.28 µM]	?	?	·	–	–
COc1cc(Br)cc(-c2nc3c(c(=O)[nH]c(=O)n3Cc3ccccc3)n2C)c1O	–	16µM	23µM	–	–	–
SMILES	TDP1 inh	DT40 TDP1 CPT	DT40 TDP1 no CPT	IL1B secr inh	HepG2 viability	TGFb SMAD3 inh
CCC(C)Sc1ccc(-c2nc3ccccn3c2NCc2ccccc2)cc1OC (stereo unspecified)	–	?	?	-74	–	13µM
CCc1nn(CC(=O)NC2CC2)c(=O)c2cc3c(OC)cccc3n12	–	–	?	·	–	–
N#C/C(=C\c1c(N2CCCCC2)nc2ccccn2c1=O)C(=O)NC1CCS(=O)(=O)C1 (stereo unspecified)	–	–	–	–	–	–
Cn1ncc([N+](=O)[O-])c1C(=O)Nc1ccc(-c2ccccc2)cc1	·	–	–	–	–	–
C=CCC[C@H](CCCCC)OC(=O)/C=C/[C@H](O)[C@@H](O)C[C@H](O)CC=C	·	?	26µM	–	·	·
COc1ccccc1C(=O)NCCC(=O)NCc1cccs1	·	–	–	–	–	–
CCOc1cc(NC(=O)c2ccco2)c(OCC)cc1NC(=O)Cc1cccc(OC)c1	–	?	25.9µM	–	–	–
O=C(CCSc1ccc(Br)cc1)Nc1cccnc1	–	–	23.1µM	–	–	–
Cn1cc(CCC(=O)N2CCCC(C(=O)c3cccc4ccccc34)C2)cn1 (stereo unspecified)	–	?	?	–	–	?
Cc1ccc(S(=O)(=O)N2CCSCCSCCSCCSCC2)cc1	·	–	?	–	–	–
Cn1cnnc1SCc1ccc(C(=O)NN)cc1	–	–	–	–	–	–
CCCc1cc(=O)n2nc(N3CCC(C(=O)Nc4cccc(C(C)=O)c4)CC3)sc2n1	–	–	–	–	–	–
OC[C@@H]1CN(Cc2ccc(Cl)cc2)C[C@H](n2cnc3c(N4CCN(c5ccccc5)CC4)ncnc32)O1	·	?	18µM	–	–	?
CSc1cc(C)c(OCC(=O)Nc2c(C)nn(C)c2C)c(C)c1	–	14.6µM	?	–	–	–
C=CCC[C@@H](Cc1ccc(F)cc1)C(=O)OC[C@H](C)NC(=O)[C@H](CC=C)CC(=O)N(CCO)Cc1ccccc1	–	18µM	?	?	–	?
CCN(CC)c1cc(NCCO)c([N+](=O)[O-])c2nonc12	–	–	–	–	–	–
CCC(=O)Nc1nnc(SCC(=O)NCC2CCCO2)s1 (stereo unspecified)	·	–	0.29µM	–	–	–
NS(=O)(=O)c1ccc(CNC(=O)Cc2ccccc2[N+](=O)[O-])cc1	–	–	–	–	–	–
O=C(NCCSc1c(-c2ccc(Br)cc2)[nH]c2ccccc12)c1ccc(S(=O)(=O)N2CCOCC2)cc1	–	3.7µM	4.1µM	·	–	–
CC1(C)Cc2c(c(N3CCOCC3)nc3sc4c(NCCN5CCOCC5)nnnc4c23)CS1	–	?	12µM	–	–	–
CC1=C(C(=O)Nc2cc(Cl)ccc2C)C(c2cccs2)n2ncnc2N1 (stereo unspecified)	–	–	?	·	–	–
C(=N\NC(=Nc1ccccc1)c1ccccn1)/c1ccccn1	–	10.3µM	10.3µM	–	–	–
CC1CC(=O)Nc2ccccc2N1C(=O)CSc1ccc2ccccc2n1 (stereo unspecified)	–	16µM	?	–	–	–
